In the supplement of paper PMC10849652:
About 7,900 targets were measured; listed, in parts, are those with a hit and a random draw of the rest. About 0.6% of all pairs of compound and target were hits. Unmarked numbers belong to inactive results.

What was measured:
Test in all cases: log2 fold change, soluble protein after heating vs DMSO (PISA); higher = thermal stabilisation; K562 cells, 10 uM, 30 min; active = over 0.2 and 3.5 SD of the protein, either way, in both replicates (recomputed)
IRAK-1-4 Inhibitor I = compound: C1COCCN1CCN2C3=CC=CC=C3N=C2NC(=O)C4=CC(=CC=C4)[N+](=O)[O-] [IRAK-1-4 Inhibitor I]
How it was run: (§1)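 K562 cells at 2×10^6 cells/mL were treated for 30 min with 10 μM compound, and aliquots were heated for 3 min over 48°C-58°C before pooling. Extraction used PBS with 0.5% NP-40 at 4°C, and soluble protein was the supernatant after 21,000xg for 90 min, measured by TMTpro 16plex LC-MS/MS with channel sums equalised. Thermal stability values, relative to control samples and from duplicates, are log2 fold changes.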

ibrutinib = compound: C=CC(=O)N1CCC[C@@H](n2nc(-c3ccc(Oc4ccccc4)cc3)c3c(N)ncnc32)C1 [ibrutinib]
How it was run: as §1

[1] = compound: CC(=O)c1cnc2ccc(-c3cc(Cl)c(O)c(Cl)c3)nc2c1N[C@H]1CC[C@H](CN(C)C)CC1
How it was run: as §1

ralimetinib = compound: CC(C)(C)Cn1c(N)nc2ccc(-c3[nH]c(C(C)(C)C)nc3-c3ccc(F)cc3)nc21 [ralimetinib]
How it was run: as §1

[2] = compound: CC(C)(O)CC(=O)NCCn1ccc2ncnc(Nc3ccc(Oc4cccc(C(F)(F)F)c4)c(Cl)c3)c21
How it was run: as §1

[3] = compound: CC(C)C1=C2N=C(C=C(N2N=C1)NCC3=CC=CC=C3)NCCCCCCN
How it was run: as §1

[4] = compound: CC(C)C[C@@H](C=O)NC(=O)[C@H](CC(C)C)NC(=O)[C@H](CC(C)C)NC(=O)OCc1ccccc1
How it was run: as §1

pinometostat = compound: CC(C)N(C[C@H]1O[C@@H](n2cnc3c(N)ncnc32)[C@H](O)[C@@H]1O)[C@H]1C[C@@H](CCc2nc3cc(C(C)(C)C)ccc3[nH]2)C1 [pinometostat]
How it was run: as §1

[5] = compound: CC1=C(C(CC(=O)N1)C2=CC=C(C=C2)C(F)(F)F)C(=O)NC3=C(C=C4C(=C3)C=NN4)F
How it was run: as §1

[6] = compound: CC1=C(C2=C(C=C1)C(=O)C3=CC=CC=C3N2CCCN)C
How it was run: as §1

[7] = compound: CC1=C(C=C(C=C1)NC(=O)C2=CC(=CC=C2)C(C)(C)C#N)NC3=CC4=C(C=C3)N=CN(C4=O)C
How it was run: as §1

[8] = compound: CC1=C(C=C(C=C1)NC(=O)C2=CC(=CC=C2)N(C)C)NC(=O)C3=CC=C(C=C3)O
How it was run: as §1

[9] = compound: CC1=CC=C(C=C1)SC2=C3C=C(SC3=CN=C2)C(=O)N
How it was run: as §1

[10] = compound: CC1=NC(=CC=C1)C2=C(N=C(N2)C(C)(C)C)C3=CC4=NC=CN=C4C=C3
How it was run: as §1

Nexturastat A = compound: CCCCN(Cc1ccc(C(=O)NO)cc1)C(=O)Nc1ccccc1 [Nexturastat A]
How it was run: as §1

vemurafenib = compound: CCCS(=O)(=O)Nc1ccc(F)c(C(=O)c2c[nH]c3ncc(-c4ccc(Cl)cc4)cc23)c1F [vemurafenib]
How it was run: as §1

[11] = compound: CCCS(=O)(=O)Nc1ccc(F)c(C(=O)c2c[nH]c3ncc(Cl)cc23)c1F
How it was run: as §1

[12] = compound: CCCc1cc(C)[nH]c(=O)c1CNC(=O)c1cc(-c2ccnc(N3CCN(C)CC3)c2)cc2c1cnn2C(C)C
How it was run: as §1

givinostat = compound: CCN(CC)Cc1ccc2cc(COC(=O)Nc3ccc(C(=O)NO)cc3)ccc2c1 [givinostat]
How it was run: as §1

barasertib = compound: CCN(CCCOc1ccc2c(Nc3cc(CC(=O)Nc4cccc(F)c4)[nH]n3)ncnc2c1)CCOP(=O)(O)O [barasertib]
How it was run: as §1

Sequence of UniProt Q12968 (Q12968 whole entry, looked up): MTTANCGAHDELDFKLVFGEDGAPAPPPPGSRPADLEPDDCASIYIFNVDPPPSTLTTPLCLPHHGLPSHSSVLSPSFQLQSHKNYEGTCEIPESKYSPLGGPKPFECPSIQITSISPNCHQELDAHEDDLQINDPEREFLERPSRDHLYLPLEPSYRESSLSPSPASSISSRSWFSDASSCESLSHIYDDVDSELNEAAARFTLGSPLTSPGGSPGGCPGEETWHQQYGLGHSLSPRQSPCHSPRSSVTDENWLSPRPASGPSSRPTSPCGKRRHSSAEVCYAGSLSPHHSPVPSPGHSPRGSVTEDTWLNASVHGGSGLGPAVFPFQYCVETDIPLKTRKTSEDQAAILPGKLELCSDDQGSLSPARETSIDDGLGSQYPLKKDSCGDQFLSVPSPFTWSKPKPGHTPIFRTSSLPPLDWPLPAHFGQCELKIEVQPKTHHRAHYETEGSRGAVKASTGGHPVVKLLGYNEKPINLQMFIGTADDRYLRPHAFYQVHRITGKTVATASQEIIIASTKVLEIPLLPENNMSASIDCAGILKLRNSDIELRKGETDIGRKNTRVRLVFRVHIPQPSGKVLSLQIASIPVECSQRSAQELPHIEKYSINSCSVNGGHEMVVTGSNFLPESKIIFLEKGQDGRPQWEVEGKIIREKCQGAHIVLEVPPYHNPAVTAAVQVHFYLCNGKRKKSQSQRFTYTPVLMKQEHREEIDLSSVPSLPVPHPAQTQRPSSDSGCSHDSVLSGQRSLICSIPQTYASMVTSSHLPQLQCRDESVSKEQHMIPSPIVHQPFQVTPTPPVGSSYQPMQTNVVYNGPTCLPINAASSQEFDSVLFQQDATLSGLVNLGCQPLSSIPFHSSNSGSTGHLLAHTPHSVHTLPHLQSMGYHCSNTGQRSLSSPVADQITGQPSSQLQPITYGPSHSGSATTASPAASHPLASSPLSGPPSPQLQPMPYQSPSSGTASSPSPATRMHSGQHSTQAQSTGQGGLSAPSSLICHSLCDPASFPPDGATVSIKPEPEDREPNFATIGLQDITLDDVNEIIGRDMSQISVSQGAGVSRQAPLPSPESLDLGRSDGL
Sequence of UniProt Q9BZQ8 (Q9BZQ8 whole entry, looked up): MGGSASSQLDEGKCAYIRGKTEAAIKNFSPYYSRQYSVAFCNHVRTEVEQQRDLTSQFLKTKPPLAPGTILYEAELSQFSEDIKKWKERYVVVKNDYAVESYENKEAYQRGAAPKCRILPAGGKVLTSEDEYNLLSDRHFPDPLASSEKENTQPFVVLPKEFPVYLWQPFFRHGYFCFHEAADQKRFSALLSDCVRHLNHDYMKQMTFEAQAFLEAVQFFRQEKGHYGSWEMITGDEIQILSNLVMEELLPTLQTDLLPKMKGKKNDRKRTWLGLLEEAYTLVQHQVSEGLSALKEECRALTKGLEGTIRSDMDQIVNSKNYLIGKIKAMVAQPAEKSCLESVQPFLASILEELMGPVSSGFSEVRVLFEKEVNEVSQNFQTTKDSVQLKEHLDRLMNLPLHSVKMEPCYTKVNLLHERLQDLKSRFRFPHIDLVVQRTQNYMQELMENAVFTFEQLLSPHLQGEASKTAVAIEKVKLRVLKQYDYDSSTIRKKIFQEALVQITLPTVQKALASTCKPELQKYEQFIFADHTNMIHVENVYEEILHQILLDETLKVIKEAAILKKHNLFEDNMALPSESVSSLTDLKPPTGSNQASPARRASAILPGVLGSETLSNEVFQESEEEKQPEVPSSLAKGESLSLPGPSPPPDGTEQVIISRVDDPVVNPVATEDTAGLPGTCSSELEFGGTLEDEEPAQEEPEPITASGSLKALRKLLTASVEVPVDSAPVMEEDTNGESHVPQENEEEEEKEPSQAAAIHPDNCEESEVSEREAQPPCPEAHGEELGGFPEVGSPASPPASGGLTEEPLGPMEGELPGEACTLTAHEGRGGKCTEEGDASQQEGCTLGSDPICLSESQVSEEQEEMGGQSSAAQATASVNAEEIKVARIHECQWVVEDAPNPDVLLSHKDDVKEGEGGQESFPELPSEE
Sequence of UniProt P49757 (P49757 whole entry, looked up): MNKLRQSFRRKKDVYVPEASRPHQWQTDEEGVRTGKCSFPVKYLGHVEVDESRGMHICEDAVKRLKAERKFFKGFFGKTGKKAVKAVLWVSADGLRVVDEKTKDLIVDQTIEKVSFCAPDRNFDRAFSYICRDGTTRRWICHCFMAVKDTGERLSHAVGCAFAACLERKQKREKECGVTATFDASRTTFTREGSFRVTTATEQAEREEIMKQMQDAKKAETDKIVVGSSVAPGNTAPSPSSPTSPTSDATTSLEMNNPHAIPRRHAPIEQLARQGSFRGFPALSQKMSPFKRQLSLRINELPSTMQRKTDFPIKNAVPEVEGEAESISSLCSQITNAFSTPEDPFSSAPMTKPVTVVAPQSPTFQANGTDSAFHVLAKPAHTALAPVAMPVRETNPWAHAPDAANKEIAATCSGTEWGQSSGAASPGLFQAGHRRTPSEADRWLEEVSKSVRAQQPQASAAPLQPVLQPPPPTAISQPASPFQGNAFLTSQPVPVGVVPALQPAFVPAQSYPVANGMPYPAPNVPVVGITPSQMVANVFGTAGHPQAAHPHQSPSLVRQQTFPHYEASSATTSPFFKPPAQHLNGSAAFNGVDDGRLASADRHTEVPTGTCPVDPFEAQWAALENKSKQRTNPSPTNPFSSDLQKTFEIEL
Sequence of UniProt Q9H081 (Q9H081 whole entry, looked up): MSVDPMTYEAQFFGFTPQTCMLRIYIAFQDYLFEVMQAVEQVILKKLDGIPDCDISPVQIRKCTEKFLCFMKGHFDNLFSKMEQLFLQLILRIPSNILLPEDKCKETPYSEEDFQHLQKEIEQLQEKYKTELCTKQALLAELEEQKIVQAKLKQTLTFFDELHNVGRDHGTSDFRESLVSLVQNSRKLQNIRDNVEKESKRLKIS
Sequence of UniProt Q9BSU3 (Q9BSU3 whole entry, looked up): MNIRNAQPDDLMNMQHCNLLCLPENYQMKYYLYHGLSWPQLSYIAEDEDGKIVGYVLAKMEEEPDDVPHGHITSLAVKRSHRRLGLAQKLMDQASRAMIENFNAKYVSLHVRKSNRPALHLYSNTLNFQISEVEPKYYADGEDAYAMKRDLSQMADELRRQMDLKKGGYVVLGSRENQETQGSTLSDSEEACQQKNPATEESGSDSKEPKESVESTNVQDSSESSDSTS
Sequence of UniProt P20585 (P20585 whole entry, looked up): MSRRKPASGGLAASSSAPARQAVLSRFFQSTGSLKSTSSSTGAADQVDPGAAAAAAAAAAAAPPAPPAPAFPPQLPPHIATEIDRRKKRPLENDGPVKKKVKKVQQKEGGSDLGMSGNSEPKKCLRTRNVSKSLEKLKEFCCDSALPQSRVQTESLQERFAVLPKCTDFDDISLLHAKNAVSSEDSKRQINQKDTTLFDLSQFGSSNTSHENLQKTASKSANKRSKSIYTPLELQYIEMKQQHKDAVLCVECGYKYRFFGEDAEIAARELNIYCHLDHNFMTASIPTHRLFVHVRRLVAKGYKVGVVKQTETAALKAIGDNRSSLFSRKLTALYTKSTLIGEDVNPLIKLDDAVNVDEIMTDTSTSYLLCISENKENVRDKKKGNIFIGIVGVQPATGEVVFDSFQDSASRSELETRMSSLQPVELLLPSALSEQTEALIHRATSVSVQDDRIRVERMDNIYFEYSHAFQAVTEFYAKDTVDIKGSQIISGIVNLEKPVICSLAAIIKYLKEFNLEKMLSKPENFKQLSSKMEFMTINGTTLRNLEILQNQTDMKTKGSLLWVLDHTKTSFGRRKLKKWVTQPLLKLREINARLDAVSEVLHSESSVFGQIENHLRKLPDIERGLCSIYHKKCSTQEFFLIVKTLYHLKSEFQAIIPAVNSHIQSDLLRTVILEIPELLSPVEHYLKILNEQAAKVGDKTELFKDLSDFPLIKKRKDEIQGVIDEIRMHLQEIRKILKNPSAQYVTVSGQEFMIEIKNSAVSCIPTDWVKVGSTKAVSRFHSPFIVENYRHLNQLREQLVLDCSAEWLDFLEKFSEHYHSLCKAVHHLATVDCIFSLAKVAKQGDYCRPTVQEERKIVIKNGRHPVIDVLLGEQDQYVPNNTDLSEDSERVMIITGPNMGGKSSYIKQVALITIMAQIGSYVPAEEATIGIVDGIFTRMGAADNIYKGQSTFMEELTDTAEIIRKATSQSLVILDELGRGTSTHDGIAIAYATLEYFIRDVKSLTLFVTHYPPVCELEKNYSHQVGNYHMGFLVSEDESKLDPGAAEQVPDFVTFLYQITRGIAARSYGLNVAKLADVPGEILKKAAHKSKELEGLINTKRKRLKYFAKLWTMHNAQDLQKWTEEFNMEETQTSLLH
Sequence of UniProt Q96BN8 (Q96BN8 whole entry, looked up): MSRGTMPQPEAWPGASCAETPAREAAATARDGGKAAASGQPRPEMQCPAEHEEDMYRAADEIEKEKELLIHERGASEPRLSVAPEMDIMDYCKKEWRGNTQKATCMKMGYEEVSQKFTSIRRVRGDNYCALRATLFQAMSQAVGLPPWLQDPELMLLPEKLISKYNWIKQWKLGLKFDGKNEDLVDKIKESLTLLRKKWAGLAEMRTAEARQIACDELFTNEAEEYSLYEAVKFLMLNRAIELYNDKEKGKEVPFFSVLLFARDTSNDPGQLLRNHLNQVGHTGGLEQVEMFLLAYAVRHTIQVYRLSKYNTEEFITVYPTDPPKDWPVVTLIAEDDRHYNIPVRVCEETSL
Sequence of UniProt P03886 (P03886 whole entry, looked up): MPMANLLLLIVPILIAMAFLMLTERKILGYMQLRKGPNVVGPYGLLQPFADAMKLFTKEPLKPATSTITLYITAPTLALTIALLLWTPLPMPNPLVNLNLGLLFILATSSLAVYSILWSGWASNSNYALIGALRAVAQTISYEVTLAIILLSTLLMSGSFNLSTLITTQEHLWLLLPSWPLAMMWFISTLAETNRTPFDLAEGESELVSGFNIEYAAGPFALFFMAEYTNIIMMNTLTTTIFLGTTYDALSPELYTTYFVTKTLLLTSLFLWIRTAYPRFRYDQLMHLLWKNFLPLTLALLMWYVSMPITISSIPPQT

Row | Target | log2 fold change (IRAK-1-4 Inhibitor I) | log2 fold change (ibrutinib) | log2 fold change [1] | log2 fold change (ralimetinib) | log2 fold change [2] | log2 fold change [3] | log2 fold change [4] | log2 fold change (pinometostat) | log2 fold change [5] | log2 fold change [6] | log2 fold change [7] | log2 fold change [8] | log2 fold change [9] | log2 fold change [10] | log2 fold change (Nexturastat A) | log2 fold change (vemurafenib) | log2 fold change [11] | log2 fold change [12] | log2 fold change (givinostat) | log2 fold change (barasertib)
1 | NIBAN1 (UniProt Q9BZQ8) | -0.125 | 0 | -0.163 | 0.084 | -0.07 | -0.277 (active) | 0.037 | 0.068 | -0.002 | 0.02 | 0.05 | -0.036 | 0.102 | 0.01 | 0.077 | 0.046 | 0.083 | 0.039 | 0.05 | 0.063
2 | NA, A0A0B4J2A0 | 0.014 | -0.015 | -0.072 | -0.023 | -0.105 | 0.044 | 0.031 | 0.018 | 0.051 | 0.107 | 0.016 | -0.028 | 0.002 | -0.006 | -0.043 | 0.017 | 0.072 | -0.091 | 0.029 | 0.012
3 | MRPL46 (UniProt Q9H2W6) | -0.069 | -0.012 | 0.077 | 0.029 | -0.008 | -0.073 | 0.064 | 0.03 | -0.004 | -0.026 | 0.061 | -0.044 | -0.009 | -0.064 | 0.076 | -0.061 | -0.006 | 0.009 | -0.003 | -0.008
4 | NUMB (UniProt P49757) | 0.008 | -0.05 | -0.318 (active) | 0.049 | -0.062 | -0.086 | 0.053 | 0.061 | 0.047 | 0.079 | -0.006 | 0.018 | -0.067 | -0.046 | 0.09 | 0.026 | -0.002 | 0.004 | 0.02 | -0.01
5 | PAAF1 (UniProt Q9BRP4) | 0.037 | -0.003 | -0.029 | 0.001 | 0.007 | 0.037 | -0.28 (active) | -0.026 | 0.008 | 0.027 | -0.026 | -0.005 | 0.016 | 0.003 | -0.035 | -0.028 | 0.019 | -0.038 | 0.023 | 0.021
6 | OTULIN (UniProt Q96BN8) | 0.021 | -0.025 | -0.003 | -0.01 | -0.059 | -0.362 (active) | 0.024 | 0.034 | -0.02 | 0.008 | 0.03 | 0.002 | 0.035 | 0.015 | -0.17 | -0.023 | 0.171 | -0.018 | 0.039 | 0.105
7 | MSH3 (UniProt P20585) | -0.001 | -0.002 | 0.054 | -0.053 | 0.01 | 0.068 | 0.056 | 0.043 | 0.023 | 0.27 (active) | 0.029 | -0.033 | 0.021 | -0.101 | -0.015 | 0.019 | 0.053 | -0.013 | 0.002 | -0.001
8 | NR2C2AP isoform 2 (UniProt Q86WQ0) | -0.126 | -0.003 | -0.062 | -0.056 | 0.012 | 0.01 | -0.026 | -0.073 | 0.057 | 0.063 | -0.053 | -0.068 | -0.007 | 0.082 | -0.101 | -0.026 | 0.066 | -0.085 | -0.035 | -0.002
9 | NFATC3 (UniProt Q12968) | -0.116 | 0.01 | -0.406 (active) | 0.386 (active) | -0.105 | -0.209 | 0.145 | 0.053 | 0.015 | -0.036 | 0.067 | -0.506 | 0 | -0.055 | 0.047 | -0.033 | 0.094 | 0.116 | 0.088 | 0.019
10 | MITD1 (UniProt Q8WV92) | -0.043 | 0.03 | 0 | -0.002 | -0.296 | -0.77 (active) | -0.002 | 0.082 | -0.101 | 0.047 | -0.124 | 0.072 | -0.043 | -0.043 | -0.026 | 0.069 | 0 | -0.093 | -0.047 | 0.042
11 | NCL (UniProt P19338) | -0.144 | 0.034 | 0.118 | 0.166 | 0.119 | 0.07 | 0.121 | 0.4 | 0.039 | -0.891 (active) | -0.017 | -0.056 | -0.077 | -0.126 | 0.275 | -0.139 | -0.036 | 0.145 | 0.085 | -0.101
12 | NUDT1 (UniProt P36639) | 0.025 | 0.943 (active) | 0.816 (active) | 1.69 (active) | -0.263 | 0.946 (active) | -0.082 | -0.017 | -0.069 | 0.074 | -0.016 | -0.058 | -0.064 | -0.164 | -0.086 | -0.004 | 0.209 | -0.026 | -0.042 | -0.03
13 | MNAT1 (UniProt P51948) | 0.025 | 0.03 | -0.221 (active) | -0.044 | 0.024 | 0.062 | -0.028 | 0.022 | -0.016 | -0.027 | 0.004 | -0.006 | 0.001 | 0.001 | 0.043 | -0.006 | 0.039 | -0.037 | 0.069 | -0.003
14 | NAA11 (UniProt Q9BSU3) | 0.035 | 0.049 | -0.102 | -0.024 | -0.042 | -0.075 | 0.072 | -0.131 | -0.007 | 0 | -0.375 | 0.006 | 0.06 | 0.021 | -0.016 | 0.145 | -0.067 | 0.047 | 0 | -0.027
15 | MIS12 (UniProt Q9H081) | 0.024 | 0.026 | -0.025 | -0.004 | -0.151 | -0.087 | 0.06 | 0.006 | 0.019 | -0.035 | -0.008 | -0.141 | -0.004 | 0.044 | 0.056 | 0.074 | -0.002 | 0.023 | 0.102 | 0.049
16 | MT-ND1 (UniProt P03886) | 0.104 | -0.009 | -0.072 | 0.071 | -0.142 | -0.142 | -0.102 | -0.092 | -0.115 | 0.119 | -0.002 | 0.028 | -0.008 | -0.034 | 0.021 | 0.168 | 0.208 | 0.019 | 0.057 | 0.127
